Screening results: PubChem, Broad Institute
The list is not random: actives were taken first. Their share in the collection is about 3.9%.
SUMO Mot1 rescue = yeast Mot1-301 growth rescue at high temperature, primary screen, SUMOylation pathway inhibitor project, S. cerevisiae, ATP luminescence, 38.5C. S. cerevisiae Mot1-301 growth rescue; percent above DMSO median, 100 means doubled. growth rescue, % at 18.8 µM. 320,000 compounds, 1% hits. AID 2716, 2010;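 active = every valid replicate shows activation above 250% relative to neutral control wells; inactive = the rest, any valid replicate at or below 250%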
N-glyco inh = increase of ERlucT glycosylation luciferase signal, primary screen, N-linked glycosylation inhibitor project, D54 ERlucT cells, luminescence, set 2 | AID 588692, 2011 | reporter increase, % at 12.5 µM | 360,000 compounds, 0.23% hits | D54 ERlucT glycosylation luciferase reporter, 24 h; percent of 100 nM tunicamycin response;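 active = mean luciferase reporter signal, scaled so untreated is 0 and the glycosylation-blocking control 100, at or above a set limit in every replicate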;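 note: luciferase carries N-glycosylation sites so blocking glycosylation raises the light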
CDK5 inh = inhibitors of human CDK5/p35 kinase, primary screen, biochemical, single concentration; 330,000 compounds, 0.01% hits; Recombinant CDK5/p35, ADP-Glo luminescence, 60 min; inhibition, % at 10 µM; Cyclin-dependent kinase 5 (Homo sapiens) + Cyclin-dependent kinase 5 activator 1 (Homo …;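 active = highest replicate inhibition of at least 50% and at least 75% of replicates reaching 50%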
CASP6 VEID inh = human caspase-6 inhibitors, primary screen, biochemical, VEID-R110 fluorescence, single point, set 2 | 350,000 compounds, 0.53% hits | P55212 | inhibition, % at 12.5 µM | purified caspase-6, Z-VEID-R110 cleavage fluorescence;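 active = mean inhibition across replicates at least about 35%, with every replicate also reaching that limit, limit read from the data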
Target sequence (P55212 24-179 limits assumed): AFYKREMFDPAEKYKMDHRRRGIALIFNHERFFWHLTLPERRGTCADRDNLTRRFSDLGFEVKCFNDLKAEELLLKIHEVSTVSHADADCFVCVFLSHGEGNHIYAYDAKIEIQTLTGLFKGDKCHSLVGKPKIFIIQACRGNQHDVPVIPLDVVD
Target sequence (P55212 194-293 limits assumed): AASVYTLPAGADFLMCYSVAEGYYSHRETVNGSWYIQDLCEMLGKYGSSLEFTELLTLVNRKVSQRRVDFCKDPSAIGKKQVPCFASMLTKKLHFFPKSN
NSD2 inh = NSD2 histone methyltransferase inhibitors, primary screen, biochemical, AlphaScreen, single concentration, set 2; Histone-lysine N-methyltransferase NSD2 (Homo sapiens), O96028; NSD2 peptide methylation, 120 min; inhibition, % at 12.5 µM; 310,000 compounds, 0.54% hits; in the data active = inhibition above about 50%
ALR inh = inhibitors of human ALR sulfhydryl oxidase, primary screen, biochemical, H2O2 detection, HRP-luminol luminescence, single point. FAD-linked sulfhydryl oxidase ALR (Homo sapiens), P55789. purified ALR, DTT oxidation. inhibition, % (concentration not given with the values). 290,000 compounds, 3.8% hits;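 active = mean replicate inhibition above about 79%, with every replicate also reaching it, limit read from the data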
Target sequence (P55789 whole entry, looked up): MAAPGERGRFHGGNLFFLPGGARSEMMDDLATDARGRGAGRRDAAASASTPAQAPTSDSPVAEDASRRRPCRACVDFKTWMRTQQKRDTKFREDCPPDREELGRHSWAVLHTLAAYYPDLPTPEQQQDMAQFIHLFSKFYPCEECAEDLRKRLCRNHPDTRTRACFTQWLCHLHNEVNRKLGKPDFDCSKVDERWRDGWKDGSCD
Of the large screens only hits and unclear results are named; the others gave an inactive call.

O=C(CSc1nnc2ccccn12)c1ccc(Cl)cc1	ALR inh 85
Cc1cccc(N2CCN(S(=O)(=O)c3ccc(-c4ccc(=O)[nH]n4)o3)CC2)c1C	N-glyco inh 40
COc1ccccc1N1C(=O)CC(Nc2ccc(N3CCOCC3)cc2)C1=O (configuration not stated)	ALR inh 100 (no result: CASP6 VEID inh)
O=C(Nc1ccccc1)N[C@H]1CC[C@@H](CCn2cc(C3(O)CCCC3)nn2)O[C@H]1CO	none (no result: SUMO Mot1 rescue, N-glyco inh, CDK5 inh, NSD2 inh, ALR inh)
C[C@@H]1CN([C@H](C)CO)S(=O)(=O)c2ccc(C#C[C@@H](C)O)cc2O[C@H]1CN(C)C(=O)C1CC1	none (no result: SUMO Mot1 rescue, N-glyco inh, CDK5 inh, NSD2 inh, ALR inh)
CN(C(=O)c1ccncc1)c1ccccc1	none
COc1ccc(N=Cc2c(O)[nH]c3ccccc23)cc1	none (no result: CASP6 VEID inh)
Cc1ccc(CNC(=O)CS(=O)Cc2nc(-c3ccccc3Cl)oc2C)cc1 (configuration not stated)	ALR inh 95
CC(C)CCN1C(=O)c2ccc(C(=O)Nc3cc(C(=O)O)cc(C(=O)O)c3)cc2C1=O	none
C[C@@H]1CN([C@H](C)CO)C(=O)c2c(c3ccccc3n2C)-c2ccccc2CO[C@@H]1CN(C)C(=O)C1CC1	none (no result: SUMO Mot1 rescue, N-glyco inh, CDK5 inh, NSD2 inh, ALR inh)
Cc1csc(SCC(=O)Nc2nc(-c3ccccc3)cs2)n1	none (no result: CASP6 VEID inh)
CC1=CC(c2ccc(Cl)cc2)n2nc(NS(=O)(=O)c3ccc(C)cc3)nc2N1 (configuration not stated)	ALR inh 96 (no result: CASP6 VEID inh)
COc1ccc(-n2c(/C=C3\C(=O)N(C)c4ccccc43)nc3ccccc3c2=O)cc1	ALR inh 97
COc1cccc(-c2nnc3sc(-c4ccco4)nn23)c1	none (no result: CASP6 VEID inh)
CCOc1ccc(C(c2c(O)nc(SC)[nH]c2=O)c2c(O)nc(SC)[nH]c2=O)cc1	none (no result: CDK5 inh)
CCCCCN(C(=O)CCC(=O)OC(C)C(=O)NC1CCCCC1)c1c(N)n(CCCC)c(=O)[nH]c1=O (configuration not stated)	CASP6 VEID inh 43 (no result: ALR inh)
CN(C)CCCn1c2c(c(SCC(=O)Nc3ccc4c(c3)OCO4)nc1=O)CCC2	ALR inh 98
O=C(Nc1c(F)cc(F)cc1Br)c1cc(-c2ccc(O)cc2)on1	ALR inh 99 (no result: NSD2 inh)
COc1cccc(C2c3[nH]c4ccccc4c3C[C@H]3C(=O)N(C4CC4)CC(=O)N23)c1 (some centres not stated)	none
O=C1CS/C(=N/N=C/c2ccco2)N1Cc1ccc(F)cc1	ALR inh 90 (no result: CDK5 inh)
C[C@@H]1CCCCO[C@@H](CN(C)C(=O)Cc2ccccc2)[C@H](C)CN([C@@H](C)CO)C(=O)c2cc(NC(=O)c3ccncc3)ccc2O1	none (no result: SUMO Mot1 rescue, N-glyco inh, CDK5 inh, NSD2 inh, ALR inh)
CC(=O)Nc1cccc(NC(=O)CSc2nc(=O)n(CCCN3CCOCC3)c3c2CCC3)c1	ALR inh 98.1
COc1cccc(C(=O)Nc2ccc3c(c2)C(=O)N(C)C[C@@H](OC)[C@@H](C)CN(C(=O)C2CCCC2)[C@H](C)CO3)c1	none (no result: SUMO Mot1 rescue, N-glyco inh, CDK5 inh, NSD2 inh, ALR inh)
CCCN1CCN(C(=O)c2ccc3nc(CC)c(CC)nc3c2)CC1	none
CCCC(=O)NC(c1ccc(N(C)C)cc1)c1ccc2cccnc2c1O (configuration not stated)	ALR inh 90
O=C1Nc2c(Cl)cc(Cl)cc2C1=O	NSD2 inh 118.0 (no result: SUMO Mot1 rescue, ALR inh)
CC(C)NC(=O)Nc1cccc2c1O[C@@H](CN(C)Cc1ccc(-c3ccccc3)cc1)[C@@H](C)CN([C@@H](C)CO)C2=O	none (no result: SUMO Mot1 rescue, N-glyco inh, CDK5 inh, NSD2 inh, ALR inh)
CCCCN1C(=O)C(O)=C(C(C)=O)C1c1ccc(OC)cc1OC (configuration not stated)	none (no result: CASP6 VEID inh)
O=C(C[C@H]1CC[C@H](NC(=O)Nc2cc(F)ccc2F)[C@H](CO)O1)NCc1ccccn1	none (no result: SUMO Mot1 rescue, N-glyco inh, CDK5 inh, NSD2 inh, ALR inh)
C[C@H](NC(=O)c1cc2c(cn1)[nH]c1ccccc12)C(=O)O	ALR inh 98.3
CC(C)Sc1nsc2nc(=O)c(/C=C3\C=Nc4ccccc43)c(N)n12	none
CN(C)c1ncc(C2=C(Cl)C(=O)C(N3CCCC3)=C(Cl)C2=O)s1	NSD2 inh 57 (no result: CASP6 VEID inh, ALR inh)
O=C(N/C(=C\c1ccc2c(c1)OCO2)C(=O)N1CCOCC1)c1cccs1	none (no result: CASP6 VEID inh)
